# SMN2 splice enh: increases expression of the SMN2 splice variant | HEK293 SMN2-luciferase splicing reporter, luminescence, 30-36 h | Potency, µM (top dose mostly 46.1 µM), for inactives: top-dose activity change, positive = activation, most hits filed as activators | actives 2.8% (n = 210,000) | AID 1458; further: % of control where 0% means no effect; nearly all actives have a fitted effect of over 55% in size
#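 HEK293 cells carry an SMN2 […]–luciferase reporter in which exon 7 inclusion puts luciferase in frame. Cells were plated 10-12 h before compound addition, then incubated 30-36 h at 37C. ONE-Glo luminescence was read; sodium butyrate at 4.5 mM final served as control.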
# Luc counter: counter-screen: inhibitors of Kinase-Glo firefly luciferase; Potency, µM (highest dose often 38.3 µM), for the others: at the top dose activity change, negative = inhibition, most hits filed as inhibitors; actives 0.28% (n = 200,000); Q27757; Kinase-Glo luciferase, ATP luminescence, 8 min; further: on the % scale 0 is the no-effect control and ±100 the full control effect; nearly all actives have a fitted effect of over 60% in size
#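 Recombinant Kinase-Glo luciferase, 10 uM ATP (linear range), luciferin; imidazole pH 7.2 / KCl / MgCl2 / Tween / BSA buffer; 8 min RT; luminescence.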
# FLuc counter: firefly luciferase modulation, counter-screen for miR-21 project. purified FLuc, Km substrates, luminescence inhibition. Potency, µM (top dose mostly 57.5 µM), without a hit: top-dose activity change, negative = inhibition, actives largely listed as inhibitors. actives 6.9% (n = 360,000);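 further: plate controls were vehicle for no effect and reference inhibitor for full effect; nearly all actives have a fitted effect of over 55% in size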
# Target sequence (P08659 whole entry, looked up): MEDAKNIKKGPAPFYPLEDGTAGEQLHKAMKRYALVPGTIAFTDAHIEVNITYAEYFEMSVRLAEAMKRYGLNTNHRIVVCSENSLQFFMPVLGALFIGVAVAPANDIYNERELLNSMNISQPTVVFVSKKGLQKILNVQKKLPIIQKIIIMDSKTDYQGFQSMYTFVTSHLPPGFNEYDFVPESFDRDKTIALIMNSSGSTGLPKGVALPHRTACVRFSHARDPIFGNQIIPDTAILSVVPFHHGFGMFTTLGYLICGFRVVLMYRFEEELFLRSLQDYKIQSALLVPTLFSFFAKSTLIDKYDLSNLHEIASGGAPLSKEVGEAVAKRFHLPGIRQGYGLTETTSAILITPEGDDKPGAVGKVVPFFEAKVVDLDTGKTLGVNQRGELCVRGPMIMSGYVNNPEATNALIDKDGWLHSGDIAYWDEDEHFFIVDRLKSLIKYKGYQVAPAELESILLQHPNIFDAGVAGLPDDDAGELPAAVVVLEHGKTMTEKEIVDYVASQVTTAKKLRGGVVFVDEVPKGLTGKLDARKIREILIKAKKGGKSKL
#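 Biochemical qHTS of compounds, final roughly 60 µM downward over six points, against 10 nM purified firefly luciferase using Km concentrations of substrates (10 uM D-luciferin, 10 uM ATP) in Tris acetate pH 7.5 buffer; luminescence output.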
# NPC1 prom act: activators of NPC1 promoter. Huh7 NPC1 promoter luciferase reporter, 24 h. Potency, µM (series often up to 9.22 µM), for the others: at the top dose activation, hits mostly activators. actives 2.4% (n = 320,000). AID 485313; further: % of control where 0% means no effect; nearly all actives have a fitted effect of over 60% in size
#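 NPC1 promoter–luciferase Huh7 cells; 24 h compound; luminescence.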
# Rab9 promoter act: activates the Rab9 promoter; AID 485297; actives 2.8% (n = 320,000); Huh7 Rab9 promoter-luciferase reporter, luminescence, 24 h; Potency, µM (titrated, usually from 9.22 µM), inactives show at the highest dose activation, negative = inhibition, actives largely listed as activators; further: % of control where 0% means no effect; nearly all actives have a fitted effect of over 60% in size
#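 Steps: seed 1500 Huh7 Rab9-luc cells per well, rest 2 h at 37 °C; add compound in DMSO; incubate 24 h; add luciferase reagent, 10 min ambient; read luminescence.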
# ELG1 genotox: inducers of genotoxicity in HEK293T ELG1-luciferase cells; HEK293T ELG1-luciferase reporter, luminescence, 16 h; Potency, µM (doses to about 46 µM), without a hit: at the top dose activity change, positive = activation, usual class: activators; actives 1.3% (n = 330,000); further: % of control where 0% means no effect; nearly all actives have a fitted effect of over 60% in size
#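 Reporter readout depends on ELG1 protein level, which increases with genetic stress. After 16 hr compound exposure at 37 °C, luciferase activity was quantified using ONE-Glo.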
# Active calls of the source: *; ? = inconclusive; / = no result given; [ ] = remark or other dose. In the library only some 7.3% were active in any assay of this set; here they are far more common. The call rests on the fitted dose curve; in most records, active means well fitted curve in the direction sought with a large enough effect; inconclusive means small, poorly fitted or top-dose-only effect, or another doubt; inactive means no such curve, though single readings can be large; an effect the other way counts as inactive or inconclusive. Potency means the concentration at half of the fitted maximal effect.
SMILES,SMN2 splice enh,Luc counter,FLuc counter,NPC1 prom act,Rab9 promoter act,ELG1 genotox
CCn1ccc(C(=O)N2CCOCC2)n1,4%,0%,1%,-3%,1%,-2%
COc1ccc2[nH]c(C(=O)Nc3ccc(F)cc3Br)cc2c1,/,/,-12%,-29%,-3%,0%
CN(Cc1ccccc1)C(=O)CCC1CCN(S(C)(=O)=O)CC1,/,/,-5%,1%,7%,1%
COc1cccc(-c2cncnc2NCc2ccc(OC)cc2OC)c1,-13%,-2%,/,/,/,/
CCc1cc2c(=O)c(-c3ccc4c(c3)OCCO4)coc2cc1OC(=O)c1ccco1,?,1%,1.1µM*,1.8µM*,2µM*,1.5µM*
COc1ccc(C(=O)NCCC2=CCCCC2)cc1OC,15%,0%,?,29%,?,?
O=C(NCCSCc1ccco1)Nc1cc(Cl)cc(Cl)c1,/,/,27µM*,-4%,-6%,-5%
Fc1ccc(-c2cc(-c3cccs3)cc(-c3ccccc3)n2)cc1,/,/,-5%,0%,-8%,-2%
Cc1cc(=O)cc(C)n1-c1ccc(Cl)cc1,-5%,-2%,-1%,-1%,0%,1%
O=C(OCc1ccc(F)cc1)c1cc(=O)c2ccccc2o1,/,/,15µM*,-4%,1%,1%
COc1ccc(SCCN2CCN(C)CCC2=O)cc1,/,/,2%,1%,-6%,6%
CCOC(=O)N1CCc2c(sc3c2c(=O)n(-c2ccc(CC)cc2)c(=O)n3Cc2cccc(OC)c2)C1,-1%,/,-1%,/,/,/
c1ccc(Cc2ccc(OCCn3cncn3)cc2)cc1,-28%,-3%,1%,-3%,0%,?
O=C(Nc1ccccc1)Nc1ccccc1C(=O)NCC1CC1,/,/,15µM*,-1%,-3%,-1%
Cc1ccc(-c2cc(N)n(-c3ccccc3)n2)cc1,11µM*,?,1.7µM*,1.1µM*,2.8µM*,?
Cc1ccc(OCC(=O)Nc2ccc(S(=O)(=O)Nc3cc(C)on3)cc2)c(Br)c1,-3%,/,21µM*,/,/,/
O=C(O)c1ccccc1C(=O)c1ccc(-c2ccccc2)cc1,/,/,21µM*,13%,1%[1.84 µM],5%
CCn1c(C)cc(/C=C2/SC(=S)N(CC(=O)O)C2=O)c1C,-13%,1%,2.7µM*,5%,1%,-9%
O=C(Nc1ccncc1)c1ccc(Cl)c(Cl)c1,/,/,-16%,1%,0%,5%
COc1ccc(N=C2S/C(=C\c3cc(C)n(C)c3C)C(=O)N2CC(C)C)cc1,-3%,-2%,-4%,0%,-2%,-5%
COc1ccc(-c2nc(SCC(=O)Nc3ccc4c(c3)OCO4)c(-c3ccc(F)cc3)[nH]2)cc1OC,12%,/,-12%,/,/,/
Cc1ccc(O)c(NC(=O)CCC2CCCCC2)c1,17%,-13%,7.6µM*,?,24%,?
Cc1c(C(=O)NCc2ccc(Cl)cc2)oc2ccc3c(c12)C(=O)CC(C)(C)O3,26%,/,?,/,/,/
CCCc1cc(C(=O)N2CCN(C(c3ccccc3)c3ccccc3)CC2)no1,-9%,-2%,5%,-1%,-5%,?
CNC(=O)c1ccccc1NC(=O)c1c(O)c2c([nH]c1=O)CCCC2,6%,1%,?,2%,-6%,?
SMILES,SMN2 splice enh,Luc counter,FLuc counter,NPC1 prom act,Rab9 promoter act,ELG1 genotox
COc1ccc(NC(=O)Nc2ccccc2SC)cc1,13µM*,10µM*,11µM*,?,?,?
CN(C)c1ccc(C(=S)NCc2ccco2)cc1,-15%,-2%,13µM*,?,0.45µM*,0.46µM*
COc1ccc(C(=O)OCC(=O)NCC2CCCCC2)c(OC)c1,/,/,1%,-2%,1%,0%
CCOC(=O)c1csc(NC(=O)C2CCCCC2)n1,?,-2%,?,23%,27%,?
CC(C)NC(=O)c1onc(CSc2cccc3ccccc23)c1C(=O)O,-2%,-1%,27µM*,1%,-5%,-4%
Cc1nnc(N(Cc2ccco2)C(=O)c2ccc(C#N)cc2)s1,-31%,-3%,0%,0%,21%,1%
CCNC(=S)Nc1ccc(OCc2nc3ccccc3s2)cc1,/,/,12µM*,3.5µM*,4µM*,?
CCCc1ccc2oc(C(=O)N(C)Cc3cnccn3)c(C)c2c1,/,/,-5%,2%,1%,12%
O=C(Nc1ccc2c(c1)OCCO2)N1CCN(Cc2ccccc2)CC1,18%,-2%,13µM*,?,?,2%
Cc1[nH]n(-c2ccccc2)c(=O)c1/C=N/c1ccccn1,-10%,3%,?,0%,-1%,2%
c1ccc(NC2=Nc3cccc4cccc2c34)cc1,-44%,-5%,15µM*,1%,-2%,14%
Cc1c(NC(=O)c2cc(C3CC3)on2)c(=O)n(-c2ccccc2)n1C,6%,-1%,0%,6%,13%,0%
Cc1c(C(=O)Nc2ccc(C(=O)O)cc2)nnn1-c1ccccc1,/,/,0.27µM*,/,/,/
COc1ccc(CCNC(=O)c2n[nH]c3ccccc23)cc1,24%,0%,21µM*,17%,21%,0%
CCC(C(=O)NCc1ccc(OC)c(OC)c1)n1nc(C)c2c(C)n(-c3ccc(C)cc3)nc2c1=O (stereo unspecified),/,/,-15%,/,/,/
O=c1/c(=C/c2ccccn2)sc2nc3ccccc3n12,13µM*,13µM*,0.13µM*,?,?,0.82µM*
